About 79,000 compounds went through this panel and 15% of them were active in at least one assay; those are over-represented in the sample as a whole. A number with no mark means an inactive call. The source made the active and inactive calls. Rule as the data show it: active = growth inhibition above about 70%; inactive = the rest.

Assay [1] in a line: NCI Yeast Anticancer Drug Screen. Data for the rad50 strain (AID 155).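 Also: 0% = growth of vehicle-only cultures of the same strain.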 Particulars: S. cerevisiae rad50 strain growth inhibition; at 50.0 µM; stronger effect = higher value. The method in brief: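 DNA repair mutant yeast, compound exposure, growth read-out; inhibition is taken relative to vehicle.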
A short description of assay [2]: NCI Yeast Anticancer Drug Screen. Data for the mec2-1 strain (AID 157). Particulars: S. cerevisiae mec2-1 strain, at 50.0 µM, stronger effect = higher value. The method in brief:
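Strain: mec2-1 (DNA repair/cell cycle alteration). Compound exposure, then growth measured; inhibition expressed relative to vehicle.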

Assay [3] can be described thus: NCI Yeast Anticancer Drug Screen. Data for the sgs1 mgt1 strain (AID 161).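 Also: 0% = growth of cultures given vehicle only.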 Particulars: S. cerevisiae sgs1 mgt1 strain, at 50.0 µM, stronger effect = higher value. In outline:
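Genetically altered yeast, compound exposure, growth inhibition relative to vehicle.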

Assay [4] in a line: NCI Yeast Anticancer Drug Screen. Data for the cln2 rad14 strain (AID 165).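 Also: 0% = growth equal to vehicle treated cultures.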 Particulars: S. cerevisiae cln2 rad14 strain, at 50.0 µM, stronger effect = higher value. The method in brief:
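Compounds are applied to the cln2 rad14 yeast strain, and growth is then compared with that of vehicle-treated cultures to give inhibition.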

Assay [5] is described as follows: NCI Yeast Anticancer Drug Screen. Data for the bub3 strain (AID 167). Particulars: S. cerevisiae bub3 mutant strain, at 50.0 µM, stronger effect = higher value. In outline: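 In this screen, a yeast mutant lacking normal mitotic checkpoint function is challenged with compound. Relative growth versus vehicle gives the inhibition value.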
The nature of assay [6]: NCI Yeast Anticancer Drug Screen. Data for the mlh1 rad18 strain (AID 175). Particulars: S. cerevisiae mlh1 rad18 strain growth inhibition; at 50.0 µM; stronger effect = higher value. In outline: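 Read-out is yeast growth inhibition, calculated against vehicle-only controls. The compound was applied to a strain engineered with DNA damage repair alterations.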

For `Nc1cc(N=Nc2ccc([As](=O)(O)O)cc2)ccc1O`, the growth inhibition is 7.95% in assay [1]; 13.4% in assay [2]; -5.2% in assay [3]; 11% in assay [4]; 16.6% in assay [5]; 16.9% in assay [6].
For the compound `Cc1ccc(NC(=O)CCc2ccc(N3C(N)=NC(N)=NC3(C)C)cc2Cl)cc1S(=O)(=O)F`, the growth inhibition in assay [1] is 54.6%; in assay [2], 72.3% (active); in assay [3], 64.2%; in assay [4], -5.25%; in assay [5], -25.9%; in assay [6] it was 15%.
For `CCCC(=O)[O-].CCCC(=O)[O-].N.N.N.N.[Co+3].[O-][Cl+3]([O-])([O-])[O-]`, the growth inhibition in assay [1] is -5.15%; in assay [2], -0.75%; in assay [3] it was -48%; in assay [4], 12.3%; in assay [5] it was -5.1%; in assay [6] it was -12.6%.
As for `C=C1CC2C3CC=C4CC(OC(C)=O)CCC4(C)C3CCC2(C)C1=O` (centres undefined), the growth inhibition in assay [1] is 31.7%; in assay [2] it was 13.8%; in assay [3], 6.15%; in assay [4], 0.55%; in assay [5] it was 15.8%; in assay [6], 15.7%.
With `O=C1CC=C2C3CC4N(CCC45c4ccccc4N1C25)C/C3=C\CO` (centres undefined), the growth inhibition in assay [1] is 22.8%; in assay [2] it was -11.7%; in assay [3], -5.3%; in assay [4], 0%; in assay [5], 37%; in assay [6], -38%.
Regarding `CCCCCCCC(=O)[O][Pb]([CH2]C)([CH2]C)[CH2]C`, the growth inhibition in assay [1] was -7.8%; in assay [2], -29.2%; in assay [3] it was 1.95%; in assay [4], -1.5%; in assay [5], 0%; in assay [6], -21.3%.
For `O=C(Nc1cccc(Cl)c1Cl)C(Cl)(Cl)Cl`, the growth inhibition in assay [1] was 11.8%; in assay [2], 20.9%; in assay [3] it was 19.4%; in assay [4], 6.35%; in assay [5], 31.2%; in assay [6] it was 28.8%.
Regarding `CN1CCC2(CC1)COCc1ccccc12`, the growth inhibition was -9.4% in assay [1]; -5.55% in assay [2]; -2.7% in assay [3]; -19.1% in assay [4]; 11.2% in assay [5]; 4.8% in assay [6].
Regarding `O=C1NN2CCCN=C2c2cnccc21`, the growth inhibition in assay [1] was -12.3%; in assay [2] it was 4.5%; in assay [3] it was 11.4%; in assay [4] it was -34.6%; in assay [5], 27.6%; in assay [6], -7.4%.
Take `CCCN(C)C(C)(C)C(=O)c1ccccc1`: the growth inhibition in assay [1] was 8.8%; in assay [2] it was -3.95%; in assay [3], -20.2%; in assay [4] it was -10.2%; in assay [5], -18.9%; in assay [6] it was -8.1%.
On to `O=P(CCP(=O)(c1ccccc1)c1ccccc1)(c1ccccc1)c1ccccc1`, for which the growth inhibition is -17.6% in assay [1]; -23.1% in assay [2]; -0.5% in assay [3]; 26.2% in assay [4]; 3.2% in assay [5]; 3.75% in assay [6].
For `N#CN`, the growth inhibition was -9.55% in assay [1]; -17.2% in assay [2]; 22.1% in assay [3]; -16.1% in assay [4]; -13.2% in assay [5]; -5.8% in assay [6].
Turning to `CN(C)CCNC(=O)c1cccc(COC(=O)N(CCCl)CCCl)c1[N+](=O)[O-]`, the growth inhibition in assay [1] is 9.55%; in assay [2], -2.4%; in assay [3], 15.8%; in assay [4], 10.1%; in assay [5], -9.45%; in assay [6], 9.7%.
Take `COC(=O)CN(C)P(=O)(N1CC1)N1CC1`: the growth inhibition was 13.4% in assay [1]; 7.15% in assay [2]; -4.1% in assay [3]; -10.2% in assay [4]; -2.8% in assay [5]; -10.1% in assay [6].
Consider `CCC(CC)C(=O)Cl`, for which the growth inhibition in assay [1] was -3.8%; in assay [2], -4.6%; in assay [3] it was -33.2%; in assay [4], -13.1%; in assay [5], -1.35%; in assay [6] it was -22.9%.
In the case of `CCCCCSP(SCCCCC)c1ccccc1`, the growth inhibition in assay [1] was 79.8% (active); in assay [2], 67.3%; in assay [3], 79.5% (active); in assay [4], 37.6%; in assay [5] it was 40.4%; in assay [6], 61.8%.
`NC(c1ccccc1)C(O)c1ccc(O)cc1` (centres undefined): the growth inhibition in assay [1] is 19.4%; in assay [2] it was 12.3%; in assay [3], 10.1%; in assay [4], -10.6%; in assay [5], 1.05%; in assay [6], -8.35%.
On to `O=C/C=C/c1ccccc1.[Fe+2].[c-]1[c-][c-][cH-][c-]1.[c-]1[c-][c-][cH-][c-]1`, for which the growth inhibition in assay [1] was 4.65%; in assay [2] it was -48.2%; in assay [3], 1.65%; in assay [4], 7.85%; in assay [5] it was 11.4%; in assay [6] it was 0.4%.
Regarding `COc1cc(/C=C(\C)[N+](=O)[O-])cc(OC)c1`, the growth inhibition in assay [1] was 18.9%; in assay [2], 16.1%; in assay [3], 34%; in assay [4], 58.2%; in assay [5], 64.7%; in assay [6], 86.3% (active).
With `Oc1cccc(-c2ccccc2)c1`, the growth inhibition in assay [1] is 20.5%; in assay [2], 17.2%; in assay [3], 20.3%; in assay [4], 5.35%; in assay [5] it was 30.1%; in assay [6] it was 21.2%.
For the compound `NCC(=O)c1ccc(O)c(O)c1`, the growth inhibition was -8.85% in assay [1]; -7.05% in assay [2]; -4.35% in assay [3]; 2.8% in assay [4]; 16.4% in assay [5]; -8.55% in assay [6].
Consider `C=CC1CC=CCC1` (centres undefined), for which the growth inhibition in assay [1] was -7.1%; in assay [2], -5.2%; in assay [3], 9.15%; in assay [4] it was -25.2%; in assay [5], -0.55%; in assay [6], -11.9%.
With `CC(C)(C)NP(=O)(NC(C)(C)C)NC(C)(C)C`, the growth inhibition in assay [1] was 5.65%; in assay [2] it was -9.6%; in assay [3], -17.2%; in assay [4], 4.85%; in assay [5], -8.5%; in assay [6], 8.2%.
As for `c1ccc2c(c1)SCCC2NC1=NCCO1` (centres undefined), the growth inhibition in assay [1] was -15.2%; in assay [2], -13.6%; in assay [3], -9%; in assay [4] it was 9.45%; in assay [5], 8.7%; in assay [6], -36.3%.
`O=C(O)C(Cl)C(=O)O`: the growth inhibition is -4.4% in assay [1]; -7.8% in assay [2]; 9% in assay [3]; -26.4% in assay [4]; -0.35% in assay [5]; -13.9% in assay [6].
For `CC(=O)C(Sc1ccccc1[N+](=O)[O-])C(C)=O.[Co]`, the growth inhibition is 33.2% in assay [1]; 9.5% in assay [2]; 4.75% in assay [3]; -1.3% in assay [4]; 6.45% in assay [5]; 15.8% in assay [6].
Turning to `Cn1cnnc1N`, the growth inhibition is 5.4% in assay [1]; 5.7% in assay [2]; 6.3% in assay [3]; 4.4% in assay [4]; 13.2% in assay [5]; 4.35% in assay [6].
With `Cc1ccc(C(=O)C(C)N)cc1C` (centres undefined), the growth inhibition in assay [1] is -13.6%; in assay [2] it was -13%; in assay [3] it was -17.8%; in assay [4] it was 15.2%; in assay [5], 1.6%; in assay [6], 22.4%.
For the compound `CC(C)C1NC(C(C)C)N2C(C(C)C)N12` (centres undefined), the growth inhibition is -0.05% in assay [1]; -17.2% in assay [2]; -14.3% in assay [3]; -24.5% in assay [4]; -2.25% in assay [5]; -1.5% in assay [6].
With `O=C(Nc1cc(S(=O)(=O)O)cc2cc(S(=O)(=O)O)c(N=Nc3ccc([As](=O)(O)O)cc3)c(O)c12)c1ccc([N+](=O)[O-])cc1`, the growth inhibition is 12.7% in assay [1]; 1.7% in assay [2]; -7.45% in assay [3]; -9.1% in assay [4]; -3.4% in assay [5]; 6.55% in assay [6].
In the case of `CC(C)(C)P(O)(=S)c1ccccc1` (centres undefined) (tested in a mixture with another compound), the growth inhibition is 2.65% in assay [1]; 2.1% in assay [2]; 1.9% in assay [3]; -34.2% in assay [4]; -24.6% in assay [5]; 5.35% in assay [6].
With `COc1ccccc1-n1c(C)nc2ccccc2c1=O`, the growth inhibition in assay [1] was -5%; in assay [2], -19.6%; in assay [3] it was 6.2%; in assay [4], 2.8%; in assay [5], 19.7%; in assay [6], 4.8%.
Turning to `Clc1ccc(N=c2ccc3ccccc3[oH+]2)cc1.Clc1ccc(N=c2ccc3ccccc3[oH+]2)cc1.[Co]`, the growth inhibition in assay [1] is -5.05%; in assay [2], -25.4%; in assay [3], 14.8%; in assay [4], -59.2%; in assay [5], -12.8%; in assay [6], 15.6%.
As for `N#CCc1ccc(O)cc1`, the growth inhibition in assay [1] was 1.25%; in assay [2] it was 6.75%; in assay [3], -20.8%; in assay [4] it was -5.1%; in assay [5], -4.7%; in assay [6], 14%.
Turning to `CCNC1=C(N2CC2)C(=O)C(NCC)=C(N2CC2)C1=O`, the growth inhibition was 30.5% in assay [1]; 15.7% in assay [2]; 29.4% in assay [3]; 8.1% in assay [4]; 13.3% in assay [5]; 18.7% in assay [6].
As to `Cc1cc(NC(=O)Oc2ccc([N+](=O)[O-])cc2)ccc1S(=O)(=O)F`, the growth inhibition was 1.85% in assay [1]; 39.4% in assay [2]; 14.2% in assay [3]; 4% in assay [4]; 28.6% in assay [5]; 35% in assay [6].
Regarding `Nc1ccc([N+](=O)[O-])cc1`, the growth inhibition in assay [1] was -11.2%; in assay [2] it was 2.8%; in assay [3], -14.9%; in assay [4] it was -6.55%; in assay [5] it was -14.7%; in assay [6] it was -1%.
Consider `CCNP(=O)(OCC)OCC`, for which the growth inhibition in assay [1] is 9.9%; in assay [2], -15.6%; in assay [3], 12.2%; in assay [4] it was 24.4%; in assay [5], 7.6%; in assay [6] it was 17.9%.
On to `Cc1ccccc1-n1c(C)nc2ccccc2c1=O`, for which the growth inhibition in assay [1] is -29.3%; in assay [2], -30.7%; in assay [3] it was -1.35%; in assay [4], 11.6%; in assay [5], 1.5%; in assay [6] it was -20.7%.

The values above are taken from PubChem BioAssay (NCI).
